Data reported in PubChem BioAssay AID624417 (National Center for Advancing Translational Sciences (NCATS), 2012).
The campaign covered roughly 410,000 compounds. About 6,400 (1.6%) were called active. Another 20% or so got no clear call; they are omitted. Calls come from the whole dose curve; as a rule, active = well fitted inhibition curve with a large enough effect; inconclusive = small, poorly fitted or top-dose-only effect; inactive = no such curve, though single readings can be large or run the other way. Shown is part of a subset that was picked to be rich in actives.

These molecules were tested against Glucagon-like peptide 1 receptor (Homo sapiens) (UniProt P43220) (assay: qHTS of GLP-1 Receptor Inverse Agonists (Inhibition Mode)). Details: HEK293 GLP-1R CRE-luciferase, luminescence, 24 h, GLP-1R form is constitutively active; series mostly up to 38.3 µM; activity change, negative = inhibition: at the top concentration.
Text: The overall goal of this project was to develop a novel assay for discovering small molecule ligands for class B1 G protein-coupled receptors (GPCRs). Very few agonists (or inverse agonists in inhibition mode) with generally weak activity for this entire group of physiologically important receptors are known to date. To establish proof-of-principle that this critical bottleneck can be overcome with a suitable screening approach, our studies focused on the class B1 receptor for glucagon-like peptide-1 (GLP-1R), a potential therapeutic target for diabetes and neurodegenerative disease. The assay was developed using a cell-based functional readout. Toward this goal, stably transfected HEK293 cell clones were established that co-express (i) a cAMP-responsive luciferase reporter gene, and (ii) constitutively active GLP-1R that upon ligand interaction inhibit (inverse agonists) the luciferase activity. In addition, two control cell lines were developed: (i) one that express only the cAMP-responsive reporter gene to enable initial exclusion of GLP-1R independent effects of candidate probes; and (ii) one with the reported gene cloned with another constitutively active orphan receptor GPR119 to enable exclusion of GLP-1R independent inhibitor effects of candidate inverse agonists. To that end, this assay was optimized for 1536-well format and screened against the MLSMR. […] NIH Molecular Libraries Probe Production Network [MLPCN] NIH Chemical Genomics Center [NCGC] Grant: NS064851 PI Name: Martin Beinborn, Tufts Medical Center
Six ul of cell suspension (200 cells/uL in DMEM + 10% Nu serum + 1% pen-strep) is dispensed in a white solid 1536-well plate. The plates are incubated for 12 hours at 37 deg C at 5% CO2 followed by addition of 23 nL compounds. After 24 hr incubation at 37 deg C and 5% CO2, 3 uL of luciferase assay detection reagent is added. A luminescence read is obtained on the PerkinElmer Viewlux after 12 min incubation at room temperature.
% is set by controls: 0 for no effect and ±100 for the full control effect; potency is the fitted concentration of half-maximal effect.
Note: nearly all actives have a fitted effect of over 55% in size.

Chain of Glucagon-like peptide 1 receptor (Homo sapiens) (P43220 whole entry, looked up): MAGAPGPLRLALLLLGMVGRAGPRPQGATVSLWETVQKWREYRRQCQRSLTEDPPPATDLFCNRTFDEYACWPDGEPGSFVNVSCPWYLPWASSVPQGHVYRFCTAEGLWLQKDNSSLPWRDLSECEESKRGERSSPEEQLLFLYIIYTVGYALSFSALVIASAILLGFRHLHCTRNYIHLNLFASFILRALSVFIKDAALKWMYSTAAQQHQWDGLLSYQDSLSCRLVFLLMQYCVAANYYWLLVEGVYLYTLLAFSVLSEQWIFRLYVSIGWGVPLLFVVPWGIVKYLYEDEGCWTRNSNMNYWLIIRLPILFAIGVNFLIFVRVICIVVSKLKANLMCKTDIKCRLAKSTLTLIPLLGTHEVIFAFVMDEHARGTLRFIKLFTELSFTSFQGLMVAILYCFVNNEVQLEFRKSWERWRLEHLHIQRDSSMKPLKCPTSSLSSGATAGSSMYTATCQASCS

Activity change, negative = inhibition, inactive:
CC1(C(=O)NS(=O)(=O)c2cccs2)CCN1C(=O)Cc1ccc(-c2ccccc2)cc1 (stereo unspecified) -22.6%
CCNC(=O)C1(C)CCCN(Cc2noc(-c3ccccc3OC)n2)C1 (stereo unspecified) -13.4%
O=C(C[C@H]1CC[C@@H](NC(=O)c2ccncc2)[C@@H](CO)O1)NCC1CC1 19.3%
CCc1nc(SCC(=O)Nc2ccccc2OC)n[nH]1 9.23%
O=C(Cc1cccs1)N/N=C/c1ccc(OCc2ccccc2)cc1 -1.37%
Cc1ccccc1CN1C(=O)c2ccccc2Sc2ccc(C(=O)NCCCN3CCOCC3)cc21 -26.5%
COc1ccc(NC(=O)N(C)C[C@H]2Oc3ncc(C#C[C@@H](C)O)cc3C(=O)N([C@H](C)CO)C[C@H]2C)cc1 19.3%
O=C(Nc1ccc(Cl)cc1)c1csc([C@@H]2O[C@H](CO)[C@H](O)[C@H](O)[C@H]2O)n1 14.7%
Cc1cccc(C)c1OCC(O)CN1CCCCC1 (stereo unspecified) -1.02%
CC(=O)NC(c1ccccc1)c1nc(-c2ccccc2C)cs1 (stereo unspecified) 19.8%
COc1cc2[nH]c(=O)n(Cc3ccc(C(=O)NC4CCN(Cc5ccccc5)CC4)cc3)c(=O)c2cc1OC 10.8%
CCC(C(=O)NC(C)(C)C)n1c(-c2ccccc2)nc2ccccc21 (stereo unspecified) -19%
Cc1cc(C(=O)N2CCCC2(C)C(=O)O)c(C)o1 (stereo unspecified) 25.9%
Oc1ccc(-c2nnc(Nc3ccccc3)c3ccccc23)cc1 2.85%
O=S1(=O)CC(N2CCN(Cc3ccccc3F)CC2)CN1Cc1cn(Cc2ccccc2)nn1 (stereo unspecified) 0.366%
O=C(c1ccc(-c2ccccc2)cc1)C1CCCN(C(=O)c2cncs2)C1 (stereo unspecified) -53%
CNc1cncc(-c2cccc(C(=O)N3CCOCC3)c2)n1 2.33%
COCC(=O)N1CCCC(C(=O)c2ccc(C(F)(F)F)cc2)C1 (stereo unspecified) 4.28%
C[C@H](CO)N1C[C@H](C)[C@@H](CN(C)C(=O)C2CCCCC2)OCc2cnnn2CCCC1=O -2.95%
CCN1C(=O)[C@@H]2[C@@H](c3ccc(-c4ccc(OC)cc4)c(OC)c3)N3CCC[C@@]3(C(=O)OC)[C@@H]2C1=O 2.32%
O=C(O)c1ccccc1Cc1ccc(F)c2ccccc12 -24.8%
CCOc1nc(NCCN2CCOCC2)nc(Nc2ccc(C)cc2)n1 9%
CCN1C(=O)[C@H]2[C@@H](c3ccccc3)N[C@]3(CCCN(Cc4ccc(C)cc4)C3=O)[C@H]2C1=O 13.6%
CCCOc1cccc(C(=O)NCCCNC(=O)c2cccnc2)c1 20.7%
COc1ccc(CN2C[C@H]3CON(C)[C@H]3C[C@H]2c2ccc(-c3cccc(F)c3)cc2)cc1 11.3%
Cc1ccc(-c2nc3c(C)cc(Br)cn3c2Cc2ccccc2)cc1 -18.4%
COc1ccc(NC(=O)C2COc3ccccc3O2)cc1 (stereo unspecified) -25.7%
CC(C)N1C(=O)c2ccccc2NC(=O)C1C(=O)NCc1cccs1 (stereo unspecified) 13.4%
CC(=O)C[C@@H]1OC[C@H](C)N1S(=O)(=O)c1ccc(C)cc1 0.373%
O=C(NCCS(=O)(=O)N1CCN(c2ccccc2)CC1)c1cc(=O)c2ccccc2o1 -0.814%
CCNC(=O)CCc1nc(-c2ccc(C)cc2)no1 5.28%
COc1cccc(CNC(=O)c2n[nH]c3ccccc23)c1 4.09%
CCN1C[C@@H]2[C@@H]3C(=O)N(Cc4ccccc4)C(=O)[C@@H]3[C@](C)(C1=O)N2C(=O)c1ccc(C(C)(C)C)cc1 1.29%
COCCCNC(=O)c1cccc2c(-c3ccc(O)c(OC)c3)coc12 -6.91%
CN(C)c1nc(Nc2ccc(Cl)c(Cl)c2)nc(N(C)C)n1 -36.4%
N#Cc1ccc(-c2nc3c(Cl)cc(C(F)(F)F)cn3c2Cc2ccccc2C(F)(F)F)cc1 5.12%
COc1ccc(S(=O)(=O)N2CCN(CC(=O)N3CCNC3=O)CC2)cc1OC 66.6%
Cc1ccc(NC(=O)Cn2cnc3nc4c(cc3c2=O)CCCC4)cc1Cl 2.73%
CSc1ncnc2c1ncn2CCCNCC1CCCCC1 8.69%
CC(C)(C)c1ccc(C(=O)NNC(=O)Cc2ccccc2)cc1 -24.5%
CC1(C2CC2)NC(=O)N(CC(=O)N2CCN(c3ccccc3F)CC2)C1=O (stereo unspecified) 3.81%

Potency, active:
CCOCCCNCc1ccc(OCc2ccc(F)cc2)c(OC)c1 1.12 µM
Cc1ccc(NNC(=O)C2CCC2)cc1C 6.31 µM
COc1ccccc1NC(=O)CSc1nnc(-c2ccoc2C)n1CCc1ccccc1 7.94 µM
Cc1cc(Cl)ccc1OCCCC(=O)Nc1cccc(-n2cnnn2)c1 10 µM
O=C(c1ccc(Cl)cc1)c1ccc(OCC(O)CN2CCCCC2)cc1 (stereo unspecified) 5.01 µM
Cc1nc(NC(=O)C2CCCCC2)sc1C 8.91 µM
N#Cc1nc(N)nc(N(c2ccccc2)c2ccccc2)n1 12.6 µM
Cn1nc(-c2ccccc2)c(CSc2cccc(Cl)c2)c1Cl 10 µM
Cc1ccc(NC(=O)c2cccc(S(=O)(=O)N3CCCc4ccccc43)c2)nc1 7.94 µM
CN(C)CCNC(=O)c1ccc(Cl)c2cc3ccccc3nc12 7.08 µM
